Bioassay records: PubChem, National Center for Advancing Translational Sciences (NCATS)
A549 viability: Nrf2 qHTS screen for inhibitors: counterscreen for cytotoxicity; 0.16% of 390,000 active; Potency, µM (doses to about 46 µM), for the others: at the top dose activity change, negative = cytotoxicity, usual class: inhibitors; A549 ARE-Fluc cells, CellTiter-Fluor viability, 18-24 h; AID 504648, 2011; further: on the % scale 0 is the no-effect control and ±100 the full control effect
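A549 ARE_Fluc cells in 5% FBS OPTI-MEM were exposed to compounds in concentration-response for 18-24 h at 37 deg C. Viability was read by CellTiter-Fluor fluorescence (Ex 405/Em 525) after 30 min, before the luciferase read.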
Nrf2 ARE act: qHTS of Nrf2 Activators | AREc32 ARE-luciferase reporter (MCF7-derived line), luminescence, 24 h | Potency, µM (series often up to 46.1 µM), for the others: at the highest dose activation, actives largely listed as activators | 0.31% of 410,000 active | AID 624171, 2012; further: % of control where 0% means no effect; nearly all actives have a fitted effect of over 65% in size
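Quantitative high-throughput format: AREc32 reporter cells, 1000 per well, received compound by pin transfer and were incubated 24 hr at 37 deg C, 5% CO2, before Steady-Glo luminescence detection.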
Pin1 inhibitor: qHTS Assay to Find Inhibitors of Pin1 | Peptidyl-prolyl cis-trans isomerase NIMA-interacting 1 (Homo sapiens), Q13526 | Pin1 FP peptide displacement, HiFluor488, 10 min | 0.009% of 390,000 active | Potency, µM (top dose mostly 115 µM), for the others: top-dose activity, negative = inhibition, most hits filed as inhibitors; active means well fitted inhibition curve with a large enough effect in the polarisation, with a control signal flat, not every such curve was filed as active; inconclusive means small, poorly fitted or top-dose-only effect, or effect the other way, or a change in a side signal; inactive means no such curve, though single readings can be large or run the other way; the % refers to the polarisation; further: on the % scale 0 is the no-effect control and ±100 the full control effect
Target sequence (Q13526 whole entry, looked up): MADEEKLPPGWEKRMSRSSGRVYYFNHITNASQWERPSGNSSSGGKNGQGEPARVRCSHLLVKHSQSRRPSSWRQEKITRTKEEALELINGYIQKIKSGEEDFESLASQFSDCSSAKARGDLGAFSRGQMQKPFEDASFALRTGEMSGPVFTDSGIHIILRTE
Nrf2 inh: Nrf2 qHTS screen for inhibitors; 2.1% of 360,000 active; Potency, µM (titrated, usually from 46 µM), inactives show top-dose activity change, negative = inhibition, usual class: inhibitors; A549 ARE-Fluc reporter, luciferase luminescence, 18-24 h; further: on the % scale 0 is the no-effect control and ±100 the full control effect; nearly all actives have a fitted effect of over 60% in size
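A549 ARE_Fluc cells (5000/well, 5% FBS OPTI-MEM) pre-incubated 2 h, then treated with compounds 18-24 h at 37C/5% CO2 in concentration-response. CellTiter-Fluor viability read first; BugLite luciferase luminescence after 15 min at room temperature gives Nrf2 activity.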
Active calls of the source: *; [ ] = dose if it differs, or a comment. The list is not random: actives were taken first. Their share in the collection is about 2.2%. Unless noted, the call rests on the fitted dose curve; in most records, active means well fitted curve in the direction sought with a large enough effect; inconclusive means small, poorly fitted or top-dose-only effect, or another doubt; inactive means no such curve, though single readings can be large; an effect the other way counts as inactive or inconclusive. Potency means the concentration at half of the fitted maximal effect.

Results for CN(C)S(=O)(=O)c1cc(NC(=O)c2ccc(-n3ccnc3)c([N+](=O)[O-])c2)ccc1Cl ?
A549 viability: -6.2%; Nrf2 ARE act: 2.8%; Pin1 inhibitor: -1.3%; Nrf2 inh: 18.4µM*

Results for COc1cnc(-c2ccccn2)nc1NC(C)C ?
A549 viability: inconclusive; Nrf2 ARE act: 3.3%; Pin1 inhibitor: 0.4%; Nrf2 inh: 14.6µM*

Results for Cc1occc1C(=O)O/N=C(\N)c1ccc(Cl)cc1 ?
A549 viability: 3.4%; Nrf2 ARE act: 6.31µM*; Pin1 inhibitor: -2.3%; Nrf2 inh: inconclusive

Results for CC(C)Oc1ccc(-c2csc(N3CCC(C(N)=O)CC3)n2)cc1 ?
Pin1 inhibitor: -9.3%

How did COc1ccc(-n2c(=S)[nH]c3cc(C(=O)NC4CCCCC4)ccc3c2=O)c(OC)c1 do in these assays?
A549 viability: -15.0%; Nrf2 ARE act: -0.1%; Pin1 inhibitor: -1.5%; Nrf2 inh: 14.6µM*

What do the screens show for `C=C1C(=O)[C@@]23[C@H](O)C[C@@H]4C(C)(C)CC[C@H](O)[C@@]4(C)[C@@H]2CC[C@@H]1[C@H]3O`?
A549 viability: inconclusive; Nrf2 ARE act: -3.2%; Pin1 inhibitor: 8.8%; Nrf2 inh: 18.4µM*

How did CC(C)=CC(O)C/C(C)=C/COc1ccc2ccc(=O)oc2c1 (stereo not given) do in these assays?
A549 viability: -28.9%; Nrf2 ARE act: -3.4%; Pin1 inhibitor: -0.6%; Nrf2 inh: 10.3µM*

How did CN(Cc1ccccc1)c1ncnc2sccc12 do in these assays?
A549 viability: 1.1%; Nrf2 ARE act: 3.3%; Pin1 inhibitor: -1.7%; Nrf2 inh: 16.4µM*

How did COc1ccc(-c2nc3ccccc3c(=O)n2Cc2ccc(CNC(=O)CO)cc2)cc1COc1ccc(NC(C)=O)cc1 do in these assays?
A549 viability: -15.7%; Pin1 inhibitor: inconclusive; Nrf2 inh: inconclusive

Results for COc1ccc(NC(=O)COC(=O)c2c3c(nc4ccccc24)CCCC3)cc1Cl ?
A549 viability: inconclusive; Nrf2 ARE act: -0.8%; Pin1 inhibitor: 15.7%; Nrf2 inh: 23.1µM*

How did Cc1ccccc1-c1noc(-c2ccccc2F)n1 do in these assays?
A549 viability: -0.7%; Nrf2 ARE act: 8.91µM*; Pin1 inhibitor: -10.5%

What do the screens show for `COc1ccc(C2=Nn3c(nnc3-c3ccc(OC)c(OC)c3)SC2)c(OC)c1`?
A549 viability: -6.0%; Pin1 inhibitor: 4.6%; Nrf2 inh: inconclusive

Results for Cc1ccccc1N(C)C1=N[S+](=O)([O-])c2ccccc21 ?
A549 viability: 1.2%; Pin1 inhibitor: -9.8%; Nrf2 inh: -1.9%

Results for Cc1sc2nc(C3CC3)nc(SCC(=O)N3CCc4ccccc4C3)c2c1C ?
A549 viability: 0.5%; Nrf2 ARE act: 9.5%; Pin1 inhibitor: 27.5%; Nrf2 inh: -24.1%

How did O=C(OCC1OC(n2cnc3c(N(C(=O)c4ccccc4)C(=O)c4ccccc4)ncnc32)C(O)C1F)c1ccccc1 (stereo not given) do in these assays?
A549 viability: inconclusive; Nrf2 ARE act: 6.6%; Pin1 inhibitor: 0.4%; Nrf2 inh: 16.4µM*

How did COc1ccc(Cn2c(=O)[nH]c3cc(C(=O)NC4CCCC4)ccc3c2=O)cc1 do in these assays?
A549 viability: 1.9%; Nrf2 ARE act: 0.2%; Pin1 inhibitor: 0.7%; Nrf2 inh: -10.6%

What do the screens show for `N#Cc1cccc(OC2=NS(=O)(=O)c3ccccc32)c1`?
A549 viability: 10.1%; Pin1 inhibitor: 0.0%; Nrf2 inh: 11.3%

What do the screens show for `COc1ccc(Br)cc1CC1C(=O)Nc2ccccc21` (stereo not given)?
A549 viability: 2.2%; Nrf2 ARE act: 4.1%; Pin1 inhibitor: -6.5%; Nrf2 inh: 7.31µM*

How did Oc1ccc(/C=C/c2ccnc3ccccc23)cc1 do in these assays?
A549 viability: inconclusive; Nrf2 ARE act: inconclusive; Pin1 inhibitor: 16.2%; Nrf2 inh: inconclusive

Results for CCCOc1ccccc1C1CC(=O)Nc2cc3c(cc21)OCCO3 (stereo not given) ?
A549 viability: inconclusive; Nrf2 ARE act: 4.1%; Pin1 inhibitor: 0.4%; Nrf2 inh: 20.6µM*

Results for C/C=C/C(=O)[C@@H](C)[C@@H](/C=C/C[Si](C)(C)C)c1ccccc1 ?
A549 viability: 12.6%; Pin1 inhibitor: -1.6%; Nrf2 inh: 14.2%

Results for COc1ccc(CCNc2oc(Cc3cccc4ccccc34)nc2C#N)cc1OC ?
A549 viability: -24.6%; Nrf2 ARE act: -0.6%; Pin1 inhibitor: 35.6%; Nrf2 inh: 20.6µM*

What do the screens show for `COc1cccc(Cn2c(=O)n(Cc3ccccc3)c(=O)c3c2c2cc(OC)ccc2n3C)c1`?
A549 viability: 0.5%; Nrf2 ARE act: -0.3%; Pin1 inhibitor: 3.1%; Nrf2 inh: 10.4%

Results for COc1cccc(OCC(=O)NN=C2c3ccccc3-c3ccccc32)c1 ?
A549 viability: 1.9%[1.84 µM]; Nrf2 ARE act: -0.7%; Pin1 inhibitor: 16.8%; Nrf2 inh: 18.4µM*

What do the screens show for `O=S(=O)(c1nccs1)N1CCN(c2nc(-c3cccs3)nc3ccccc23)CC1`?
A549 viability: -1.3%; Pin1 inhibitor: inconclusive; Nrf2 inh: inconclusive

Results for CC1(C)Cc2c(sc(NC(=O)c3ccccc3)c2C(=O)O)CO1 ?
A549 viability: -16.6%; Nrf2 ARE act: -0.3%; Pin1 inhibitor: -4.1%; Nrf2 inh: inconclusive

How did Cc1c(C#N)c(O)n(CCO)c(=O)c1N=Nc1ccc(S(N)(=O)=O)cc1 do in these assays?
A549 viability: 14.6µM*; Nrf2 ARE act: 0.2%; Pin1 inhibitor: 18.7%; Nrf2 inh: -18.0%

What do the screens show for `Cc1ccc(C(=O)CSC2=C(C#N)C(c3ccco3)C3=C(CC(C)(C)CC3=O)N2)cc1` (stereo not given)?
A549 viability: inconclusive; Nrf2 ARE act: 5.9%; Pin1 inhibitor: inconclusive; Nrf2 inh: 16.4µM*

What do the screens show for `Cc1ccc(S(=O)(=O)N2CCN(c3nc(-c4ccc(CN5CCOCC5)s4)nc4ccccc34)CC2)cc1`?
A549 viability: 3.9%; Pin1 inhibitor: inconclusive; Nrf2 inh: -2.3%

Results for CC(C)(C)NC(=O)C(c1ccc(-c2ccccc2)cc1)N(C[C@H]1CC[C@@H]([C@@H]2CC[C@H](CO)O2)O1)C(=O)c1ccc(-c2ccccc2)cc1 (stereo not given in full) ?
A549 viability: inconclusive; Nrf2 ARE act: -0.5%; Pin1 inhibitor: inconclusive; Nrf2 inh: inconclusive

What do the screens show for `NC(C(=O)O)c1nn[nH]n1` (stereo not given)?
A549 viability: 1.2%; Pin1 inhibitor: -1.1%; Nrf2 inh: 9.1%

What do the screens show for `CCC(=O)Nc1ccc(N2CCN(C(=O)c3cccs3)CC2)cc1`?
A549 viability: 25.8%; Nrf2 ARE act: 0.0%; Pin1 inhibitor: -9.6%; Nrf2 inh: 11.1%

How did CCOc1ccc(NC(=O)N2CCN(c3nc4ccccc4s3)CC2)cc1 do in these assays?
A549 viability: -8.7%; Nrf2 ARE act: 2.6%; Pin1 inhibitor: -2.7%; Nrf2 inh: inconclusive
